Measured values from PubChem BioAssay AID1461 (National Center for Advancing Translational Sciences (NCATS), 2008).
In all, about 220,000 compounds went through this assay and about 2,300 (1%) were called active. Another 6% or so got no clear call; they are omitted. Calls come from the whole dose curve; as a rule, active = well fitted inhibition curve with a large enough effect; inconclusive = small, poorly fitted or top-dose-only effect, or effect the other way; inactive = no such curve, though single readings can be large or run the other way. The list comes from a sample in which actives are over-represented; it also holds similar structures and randomly drawn compounds. A call without a number means that no potency is given here.

target: Neuropeptide S receptor (Homo sapiens) (UniProt Q6W5P4); assay: qHTS Assay for Antagonists of the Neuropeptide S Receptor: cAMP Signal Transduction; conditions: CHO-NPSR cells, cAMP TR-FRET, antagonist mode; series mostly up to 38.3 µM; note: nearly all actives have a fitted effect of over 50% in size
Potency is the fitted concentration of half-maximal effect.

Sequence of Neuropeptide S receptor (Homo sapiens) (Q6W5P4 whole entry, looked up): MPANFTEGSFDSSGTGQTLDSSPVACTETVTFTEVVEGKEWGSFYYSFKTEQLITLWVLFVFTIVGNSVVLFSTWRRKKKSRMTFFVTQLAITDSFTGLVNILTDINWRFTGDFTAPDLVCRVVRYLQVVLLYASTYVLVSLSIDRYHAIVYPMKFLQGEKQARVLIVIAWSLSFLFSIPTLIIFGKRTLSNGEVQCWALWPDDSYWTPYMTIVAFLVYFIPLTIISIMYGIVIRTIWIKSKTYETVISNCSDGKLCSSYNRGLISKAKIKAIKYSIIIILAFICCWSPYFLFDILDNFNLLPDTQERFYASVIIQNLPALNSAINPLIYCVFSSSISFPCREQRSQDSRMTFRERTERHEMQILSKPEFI

SMILES | Potency
O=C(Nc1ccc(Sc2ccc(Br)cc2)cc1)c1ccco1 | inactive
CC(NCc1ccccc1OC1CCCC1)c1ccccc1 (stereo not drawn) | inactive
C=CCNC(=O)CSc1nc2scc(-c3ccco3)c2c(=O)n1CC=C | inactive
CCCCCCCCCCCCC(NC(C)=O)(C(=O)OCC)C(=O)OCC | inactive
CCN(CC)P(=O)(Nc1ccc(SC(F)F)cc1)c1ccc(N(C)C)cc1NC(=O)c1ccco1 (stereo not drawn) | 5.01 µM (active)
COC(C[C@H](O)CC(=O)COCc1ccccc1)OC | inactive
Cc1cc(C)c(C2C3=C(Nc4c2c(C)nn4-c2ccccn2)c2ccccc2C3=O)c(C)c1 (stereo not drawn) | 10 µM (active)
O=C(O)C1CCN(c2ccc([N+](=O)[O-])cc2[N+](=O)[O-])CC1 | inactive
COCCN(CCOC)C(=S)Nc1ccccc1Cl | inactive
NC(=O)N/N=C\c1cccs1 | inactive
Cc1cccc2cc(CN(Cc3ccc4c(c3)OCO4)Cc3nnnn3C3CCCC3)c(=O)[nH]c12 | 12.6 µM (active)
CCOC(=O)CN(Cc1ccc(OC)c(OC)c1)S(=O)(=O)c1ccc(OC)cc1 | inactive
COCCn1c(CN(Cc2ccccc2)Cc2ccccc2)nc2c1c(=O)n(C)c(=O)n2C | inactive
Nc1nc(NC(=O)/C=C/c2ccc(F)cc2)nn1-c1ccccc1 | inactive
CC(=O)c1c(C)[nH]c(=S)c(C#N)c1-c1ccc(F)cc1 | inactive
O=C(O)c1cccnc1Sc1ncnc2sc3c(c12)CCC3 | inactive
CC(=O)c1cc(NC(=O)c2ccccc2)c(=O)oc1/C=C/N(C)C | 10 µM (active)
C#CCO[C@@H]1C[C@H](n2cnc3c(=O)[nH]c(NC(=O)C(C)C)nc32)O[C@@H]1CO | inactive
O=c1c2ccccc2c(-c2ccccc2)nn1Cc1ccccc1 | inactive
CC(=O)NC(=S)Nc1ccc(NC(=S)NC(=O)c2ccc([N+](=O)[O-])cc2)cc1 | inactive
COc1cc(C(CCN2CCN(c3ccccc3)CC2)c2c(OC)cc(OC)c3ccc(=O)oc23)cc(OC)c1OC (stereo not drawn) | 10 µM (active)
N#CC1=C(SCc2ccccc2)NC(=O)C(C#N)C12CCCC2 (stereo not drawn) | inactive
Cc1ccc(C)c2[nH]c(=O)c(CN(Cc3cccnc3)C(=S)NCc3ccco3)cc12 | inactive
Cc1[nH]nc(-c2ccc(OCc3cnn(-c4ccccc4)c3)cc2O)c1Oc1ccc(Cl)cc1 | 10 µM (active)
O=C(O)CCC(=O)Nc1nc2ccc([N+](=O)[O-])cc2s1 | inactive
NC(=O)NC(=O)CSc1nc2cc([N+](=O)[O-])ccc2n1-c1cccc(C(F)(F)F)c1 | inactive

SMILES | Potency
O=C(Nc1nnc(COc2ccccc2)s1)Nc1ccccc1F | inactive
COc1ccc(C(=O)Cc2cnn(-c3ccccc3)c2)c(O)c1 | inactive
Cc1ccc(S(=O)(=O)/N=C(/NC(=S)Nc2c(C)n(C)n(-c3ccccc3)c2=O)c2ccccc2)cc1 | inactive
Cc1ccc(CSCC(N)C(=O)O)cc1 (stereo not drawn) | inactive
Cc1ccc(C(=O)CS(C)(=O)=O)cc1 | inactive
COC(=O)c1cc(C(=O)OCC(=O)Nc2cc(C)on2)cc([N+](=O)[O-])c1 | inactive
O=C(NCC(c1cccs1)N1CCOCC1)c1cc(-c2ccccn2)nc2ccccc12 (stereo not drawn) | inactive
Cc1cccc(NC(=O)c2cc([N+](=O)[O-])ccc2N2CCN(C)CC2)c1 | inactive
O=C(/C=C/c1ccccc1[N+](=O)[O-])OC1CCCCC1=O (stereo not drawn) | inactive
CC(C)Cn1c(N)c(C(=O)NCc2cccs2)c2nc3ccccc3nc21 | 12.6 µM (active)
O=C(NNC(=S)NC1CC2CCC1C2)c1ccc(Cl)cc1 (stereo not drawn) | inactive
CC(=O)Nc1nc2ccccc2n1Cc1ccc(C)cc1 | inactive
Cc1ccccc1Nc1scc(-c2ccc(Br)cc2)[n+]1-c1ccccc1C | 10 µM (active)
CC(C)OP(=O)(OC(C)C)C(Nc1ccccc1)c1cccc([N+](=O)[O-])c1 (stereo not drawn) | inactive
C/C=C(\C)C(=O)N1CC2(CC(c3cccc(NC(=O)CCCCC)c3)=NO2)C[C@@H]1C(N)=O (stereo partly drawn) | inactive
COc1ccc(C(=O)N/N=C2\CCS(=O)(=O)c3ccc(F)cc32)cc1OC | inactive
Cc1ccc(NNC(=O)c2cccs2)cc1Cl | inactive
O=C(COc1ccccc1)N1CCN=C1SCc1cccc(F)c1 | inactive
COc1ccc(C(CCN(Cc2ccc(OC)c(OC)c2)C(=O)CCl)c2ccccc2)cc1 (stereo not drawn) | 5.01 µM (active)
Nc1scc[n+]1Cc1cccc2cccnc12 | inactive
CC1=CC2=NC(=O)/C(=C/c3coc4ccccc4c3=O)C(=N)N2O1 | inactive
Cc1ccc(/C=N/NC(=O)CSc2ccccn2)o1 | inactive
Cc1oc(C(N)=O)cc1COc1ccc(C(N)=O)cc1 | inactive
CS(=O)(=O)c1sc(C(=O)NC(=S)Nc2ccc(OC(F)(F)F)cc2)c2c1C=CCC2 | inactive
CC[C@@H](C)[C@@H](C(=O)N1CCN(C(=O)OC(C)(C)C)CC1)n1cc(CCC(=O)O)nn1 | inactive
CN(C)C(=S)Nc1ccc(Br)cc1Cl | inactive

SMILES | Potency
COc1cccc(Nc2nc(N)c([N+](=O)[O-])c(NCc3ccco3)n2)c1 | inactive
S=c1[nH]nc(-c2cccnc2)n1/N=C/C(Cl)=C\c1ccccc1 | inactive
O=C(Nc1ccccc1)O/N=C1/CCCc2occc21 | inactive
COc1ccc(/C=C/c2nnc(NC(=O)C(C)C)s2)cc1 | inactive
COc1ccc(CCNC(=O)C(=O)NCC2CCNCC2)cc1OC | inactive
CCc1nnc(NS(=O)(=O)c2ccc(NC(=S)NC(=O)c3cccs3)cc2)s1 | inactive
O=C(NCc1cccs1)c1cc(-c2ccccn2)nc2ccc(Br)cc12 | 10 µM (active)
Nc1nc(SC23CC4CC(CC(C4)C2)C3)ns1 | inactive
Oc1[nH]c2ccc(Br)cc2c1N=Nc1nn[nH]n1 | inactive
CCOc1ccc(/C(O)=C2\C(=O)C(=O)N(c3ccc(OC)cc3)C2c2ccccc2[N+](=O)[O-])cc1 (stereo not drawn) | inactive
O=C(Nc1nc2ccc([N+](=O)[O-])cc2s1)c1ccncc1 | inactive
Cc1cc(-c2n[nH]c(=S)n2/N=C/c2ccco2)n[nH]1 | inactive
CC1(C)Cc2nc3sc4c(SCC(=O)NC(c5ccccc5)c5ccccc5)ncnc4c3cc2CO1 | 1.26 µM (active)
CC1CCCCC1NC(=O)/C(C#N)=C/C=C/c1ccccc1[N+](=O)[O-] (stereo not drawn) | 10 µM (active)
COc1ccc(Nc2cc(Cl)ccc2C(=O)O)cn1 | inactive
O=C(Cn1cnc2cc([N+](=O)[O-])ccc2c1=O)NC(=O)NCc1ccccc1 | inactive
CN(c1ccccn1)c1ncnc2[nH]ncc12 | inactive
N/C(=N\OC(=O)CCn1cccc(C(F)(F)F)c1=O)c1ccc(OC(F)(F)F)cc1 | inactive
Cn1c(CO)cnc1SCc1ccccc1 | inactive
Cc1ccc(-c2c[n+](CC(=O)Nc3ccccc3)c3n2CCC3)cc1 | inactive
Cc1ccc2nc(-c3cccc(Br)c3)cc(C(=O)Nn3cnnc3)c2c1 | inactive
COc1ccc2cc1Oc1ccc(cc1)C[C@H]1c3cc(c(OC)cc3CCN1C)Oc1c(O)c(OC)cc3c1[C@H](C2)N(C)CC3 | inactive
CCCn1c(=NC(C)=O)c(C(=O)OCC)cc2c(=O)n3ccccc3nc21 | inactive
COCc1cc(=O)[nH]c(-c2ccc(C(F)(F)F)cc2)n1 | inactive
CCN1CCN(c2ccc([N+](=O)[O-])cc2C(=O)c2ccc(Cl)cc2)CC1 | inactive
Cn1nnc(NC(=S)NC(=O)c2ccccc2)n1 | inactive

SMILES | Potency
Cc1cc(-c2n[nH]c(=S)n2/N=C/C(Br)=C/c2ccccc2)n[nH]1 | 3.98 µM (active)
CCC(C)NC(=O)c1c(N)n(/N=C/c2cccs2)c2nc3ccccc3nc12 (stereo not drawn) | inactive
N#C/C(=C\N1CCOCC1)S(=O)(=O)c1ccc(Cl)cc1 | inactive
CCOC(=O)/C(=C\c1ccc([N+](=O)[O-])cc1)C(=O)c1cc(C(C)=O)c(Nc2ccccc2)s1 | 7.94 µM (active)
Cc1cc(C)c(C)c(S(=O)(=O)N[C@@H](C)C(=O)OC(C)C(=O)NC(N)=O)c1C (stereo partly drawn) | inactive
O=C(Cc1nc2ccccc2[nH]c1=O)c1ccc(Cl)cc1 | inactive
Cn1c(SCC(=O)c2ccc(F)cc2)nnc1-c1ccccn1 | inactive
Cc1ccc(C2C3=C(Nc4[nH]n(-c5ccccc5)c(=O)c42)c2ccccc2C3=O)cc1 (stereo not drawn) | inactive
O=C(NC(Nc1nc2ccc([N+](=O)[O-])cc2s1)(C(F)(F)F)C(F)(F)F)c1ccccc1 | 3.98 µM (active)
COC(C[C@@H](O)[C@H](C)[C@H](O)COCc1ccccc1)OC | inactive
O=C(/C(=C/c1cccc(Cl)c1)c1nc2ccccc2[nH]1)c1ccccc1 | 10 µM (active)
O=C1CCC(=O)N(O)CCCCCNC(=O)CCC(=O)N(O)CCCCCNC(=O)CCC(=O)N(O)CCCCCN1 | inactive
Cn1c(C(=O)O)ccc1S(=O)(=O)N(Cc1ccccc1)Cc1ccccc1 | inactive
COc1cc(NC(=O)COc2ccccc2Cl)ccc1NC(=O)C(C)C | inactive
CCOC(=O)c1c(C)[nH]c2c1-c1ccccc1C(=O)C2=O | inactive
CCC(=O)/C(=C(/O)c1ccccc1)c1nc2ccccc2[nH]1 | inactive
C=CCCN(Cc1ccccc1)S(=O)(=O)c1ccccc1Br | inactive
Cn1cc(S(=O)(=O)NC(c2ccccc2)c2ccccc2)c(=O)n(C)c1=O | inactive
Cc1ccc(-c2csc(NC(=O)c3cccs3)n2)cc1 | inactive
N#Cc1c(NCCO)ccc([N+](=O)[O-])c1NCCO | inactive
CC(=O)Nc1ccc(CC#N)cc1 | inactive
CCCc1nc2c(C)cc(-c3nc4ccccc4n3C)cc2n1Cc1ccc(-c2ccccc2C(=O)O)cc1 | 1.26 µM (active)
Cc1cc(C)cc(NC(=O)NC2CCN(CC(=O)Nc3cccc(Cl)c3C)CC2)c1 | inactive
Cn1cnc(S(=O)(=O)Nc2ccc3c(c2)OCCO3)c1 | inactive
COc1ccc(CCNC(=O)C(Sc2ccccn2)c2ccccc2)cc1OC (stereo not drawn) | inactive
